A number with no mark means an inactive call. Inconclusive results are not listed. Entries that show only a call come without a potency. Calls of active or inactive are those of the source. Calls come from the whole dose curve; as a rule, active = well fitted curve in the direction sought with a large enough effect; inconclusive = small, poorly fitted or top-dose-only effect, or another doubt; inactive = no such curve, though single readings can be large or run the other way.
target: Hexokinase-4 (Homo sapiens) + Glucokinase regulatory protein (Homo sapiens) (UniProt P35557+Q14397); experiment: qHTS assay for inhibitors of recombinant human GCK-GKRP interaction: HTRF assay (AID 743207); settings: recombinant GCK-GKRP HTRF binding, 60 min, with sorbitol-6-phosphate; series mostly up to 57.5 µM
Sequence (P35557 whole entry, looked up): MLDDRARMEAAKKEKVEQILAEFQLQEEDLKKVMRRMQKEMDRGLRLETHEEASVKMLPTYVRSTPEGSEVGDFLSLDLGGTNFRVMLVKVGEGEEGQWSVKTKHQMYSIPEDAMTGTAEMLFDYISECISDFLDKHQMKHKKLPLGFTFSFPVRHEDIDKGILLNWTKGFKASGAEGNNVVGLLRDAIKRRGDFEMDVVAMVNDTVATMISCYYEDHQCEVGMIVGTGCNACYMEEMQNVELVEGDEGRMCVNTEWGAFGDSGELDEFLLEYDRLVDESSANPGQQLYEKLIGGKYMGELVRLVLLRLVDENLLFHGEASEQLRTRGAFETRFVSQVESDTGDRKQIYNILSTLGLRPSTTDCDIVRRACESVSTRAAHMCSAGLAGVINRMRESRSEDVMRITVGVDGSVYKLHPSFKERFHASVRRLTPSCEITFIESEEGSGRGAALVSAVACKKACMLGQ
Sequence (Q14397 whole entry, looked up): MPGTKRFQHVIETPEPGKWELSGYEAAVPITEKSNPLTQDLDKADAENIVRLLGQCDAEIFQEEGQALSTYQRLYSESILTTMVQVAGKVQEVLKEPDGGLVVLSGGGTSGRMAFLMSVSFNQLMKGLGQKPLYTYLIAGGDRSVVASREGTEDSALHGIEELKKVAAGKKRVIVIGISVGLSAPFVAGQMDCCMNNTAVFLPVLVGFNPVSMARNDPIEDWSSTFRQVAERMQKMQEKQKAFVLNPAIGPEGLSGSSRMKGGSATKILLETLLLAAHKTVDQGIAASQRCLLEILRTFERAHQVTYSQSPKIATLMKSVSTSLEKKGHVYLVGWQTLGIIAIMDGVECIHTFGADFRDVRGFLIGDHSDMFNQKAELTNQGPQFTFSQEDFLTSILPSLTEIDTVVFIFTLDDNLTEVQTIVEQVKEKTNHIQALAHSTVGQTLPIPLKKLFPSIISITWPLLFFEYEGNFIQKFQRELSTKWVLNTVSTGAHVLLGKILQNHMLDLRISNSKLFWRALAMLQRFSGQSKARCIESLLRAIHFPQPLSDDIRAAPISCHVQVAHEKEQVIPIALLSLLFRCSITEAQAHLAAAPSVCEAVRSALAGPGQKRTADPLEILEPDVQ
Method in brief: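 HTRF binding of 5 nM GST-GCK and 5 nM FLAG-GKRP with 2 uM S6P in pH 7.1 Hepes buffer (MgCl2, KCl, DTT, Tween 20, BSA). Anti-FLAG XL665 and anti-GST donor added, 60 min at room temperature; 665/615 nm read, normalized to with- and without-GCK controls.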

SMILES | Potency
CC[C@@H]1Cc2cc(O)ccc2C2=C1c1ccc(O)cc1C[C@H]2CC | inactive
Cc1cccc(C)c1OCC(N)C(C)C (stereo not given) | inactive
C/C(=C\c1ccc(C(=O)O)cc1)c1ccc2c(c1)C(C)(C)CCC2(C)C | inactive
CC1=C(/C=C/C(C)=C/C=C/C(C)=C\C(=O)O)C(C)(C)CCC1 | inactive
CSC(N)=NCCC[C@H](N)C(=O)O | inactive
Cc1cc2c(cc1Cl)N(C(=O)Nc1ccnc3ccccc13)CC2 | inactive
C[N+](C)(C)CC=O | inactive
CC1CCN(CC[C@H]2CCCN2S(=O)(=O)c2cccc(O)c2)CC1 | inactive
NC1(C(=O)O)CC1 | inactive
O=C(OCCN1CCOCC1)C1(c2ccccc2)CCCCC1 | inactive
CCCc1c(OCCCOc2ccc(OCC(=O)O)cc2)ccc(C(C)=O)c1O | inactive
CC(O)C(O)[C@H]1CNc2nc(N)[nH]c(=O)c2N1 (stereo not given in full) | inactive
COc1ccc(-c2cc3ncc(C)n3c(Nc3ncccc3C(N)=O)n2)cc1OC | inactive
CNc1cc(NS(=O)(=O)c2ccc(N)cc2)nc(NC)n1 | inactive
COc1ccccc1N1CCN(CCCCNC(=O)c2ccc3ccccc3c2)CC1 | inactive
NC(N)=NC(N)=Nc1ccccc1 | inactive
CCCCCCCCCCC/C=C\C(C)(C)/C=C\CCCC(=O)O | inactive
O=C(O)/C=C/c1ccc(O)c(O)c1 | inactive
COc1cc2c(CCNC(C)=O)c[nH]c2cc1O | inactive

SMILES | Potency
COC(=O)C1=C(C)NC(C)=C([N+](=O)[O-])C1c1ccccc1C(F)(F)F (stereo not given) | inactive
C[C@H](O)C(=O)C1=Nc2c(nc(N)[nH]c2=O)NC1 | inactive
O=C(c1ccc2c(c1)OCCO2)N1CCCCC1 | inactive
O=C(O)c1cccnc1C(=O)O | inactive
O=C(O)/C(=C/c1c(C(=O)O)[nH]c2cc(Cl)cc(Cl)c12)c1ccccc1 | inactive
N#C/C(=C\c1ccc(O)c(O)c1)C(=O)NCCc1ccccc1 | inactive
CCCC(=O)NCCc1c2n(c3ccc(OC)cc13)CCCc1ccccc1-2 | inactive
COc1cc(/C=C(\C#N)C(=O)c2ccc(O)c(O)c2)cc(I)c1O | inactive
CC(C)(C)c1ccc(/C=C/C(=O)Nc2ccc3c(c2)OCCO3)cc1 | inactive
CC(C)NCC(O)COc1ccc(CC(N)=O)cc1 (stereo not given) | inactive
COc1ccc2c(c1)c(CC(=O)O)c(C)n2C(=O)c1ccccc1 | inactive
CCCCCCCCCCCCCCSCC(=O)O | inactive
CCC(=O)N1CCN(C(=O)c2ccccc2)CC1 | inactive
Cc1cc(Cn2cnc3c2C[C@@H](C(=O)O)N(C(=O)C(c2ccccc2)c2ccccc2)C3)ccc1N | inactive
NC1(C(=O)O)CCc2cc(C(=O)O)ccc21 (stereo not given) | inactive
CC(=O)[C@H]1CCC2C3CC=C4C[C@@H](OS(=O)(=O)O)CC[C@]4(C)C3CC[C@@]21C (stereo not given in full) | inactive
CCN(CC)CCOC(=O)c1cc(Cl)c(N)cc1OC | inactive
c1ccc(C(NCc2cccnc2)(c2ccccc2)c2ccccc2)cc1 | inactive
CCCc1c(-c2ccc(O)cc2)nn(-c2ccc(O)cc2)c1-c1ccc(O)cc1 | inactive

tested on: not listed separately; experiment: qHTS Assay for Identifying Gametocytocidal Compounds (AID 743244); note: potency is the fitted concentration of half-maximal effect;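 for max response: actives lower the fluorescent signal which means gametocytes are killed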; settings: P. falciparum 3D7 stage III-V gametocytes, alamarBlue, 72 h; max response: hits give low values
Method in brief: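 Compounds are pinned into medium, gametocytes (stage III–V, 3D7, 20,000 cells/well) added, and plates held 72 h at 37 °C in 5% CO2. AlamarBlue follows for 24 h before fluorescence reading.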

SMILES | Potency | max response [%]
CC[C@@H]1Cc2cc(O)ccc2C2=C1c1ccc(O)cc1C[C@H]2CC | 3.55 µM (active) | –
Cc1cccc(C)c1OCC(N)C(C)C (stereo not given) | 23.5 µM (active) | –
C/C(=C\c1ccc(C(=O)O)cc1)c1ccc2c(c1)C(C)(C)CCC2(C)C | – | 19.4
CSC(N)=NCCC[C@H](N)C(=O)O | – | 9.52
Cc1cc2c(cc1Cl)N(C(=O)Nc1ccnc3ccccc13)CC2 | – | 6.93
C[N+](C)(C)CC=O | – | 21.1
CC1CCN(CC[C@H]2CCCN2S(=O)(=O)c2cccc(O)c2)CC1 | – | 10.9
NC1(C(=O)O)CC1 | – | 4.84
O=C(OCCN1CCOCC1)C1(c2ccccc2)CCCCC1 | – | 16.2
CCCc1c(OCCCOc2ccc(OCC(=O)O)cc2)ccc(C(C)=O)c1O | – | 1.52
CC(O)C(O)[C@H]1CNc2nc(N)[nH]c(=O)c2N1 (stereo not given in full) | – | 8.13
COc1ccc(-c2cc3ncc(C)n3c(Nc3ncccc3C(N)=O)n2)cc1OC | – | 12.4
CNc1cc(NS(=O)(=O)c2ccc(N)cc2)nc(NC)n1 | – | 12.8
COc1ccccc1N1CCN(CCCCNC(=O)c2ccc3ccccc3c2)CC1 | – | 17.6
NC(N)=NC(N)=Nc1ccccc1 | – | 28.5
CCCCCCCCCCC/C=C\C(C)(C)/C=C\CCCC(=O)O | – | 11.6
O=C(O)/C=C/c1ccc(O)c(O)c1 | – | 8.93
COc1cc2c(CCNC(C)=O)c[nH]c2cc1O | – | 18.4
COC(=O)C1=C(C)NC(C)=C([N+](=O)[O-])C1c1ccccc1C(F)(F)F (stereo not given) | – | 19.5

SMILES | Potency | max response [%]
C[C@H](O)C(=O)C1=Nc2c(nc(N)[nH]c2=O)NC1 | – | 13.3
O=C(c1ccc2c(c1)OCCO2)N1CCCCC1 | – | 22.1
O=C(O)c1cccnc1C(=O)O | – | 4.44
O=C(O)/C(=C/c1c(C(=O)O)[nH]c2cc(Cl)cc(Cl)c12)c1ccccc1 | – | 2.21
N#C/C(=C\c1ccc(O)c(O)c1)C(=O)NCCc1ccccc1 | – | 5.86
CCCC(=O)NCCc1c2n(c3ccc(OC)cc13)CCCc1ccccc1-2 | – | 19.4
COc1cc(/C=C(\C#N)C(=O)c2ccc(O)c(O)c2)cc(I)c1O | – | 9.56
CC(C)(C)c1ccc(/C=C/C(=O)Nc2ccc3c(c2)OCCO3)cc1 | – | 13.4
CC(C)NCC(O)COc1ccc(CC(N)=O)cc1 (stereo not given) | – | 27.5
COc1ccc2c(c1)c(CC(=O)O)c(C)n2C(=O)c1ccccc1 | – | 11.3
CCCCCCCCCCCCCCSCC(=O)O | – | 30.8
CCC(=O)N1CCN(C(=O)c2ccccc2)CC1 | – | 9.08
Cc1cc(Cn2cnc3c2C[C@@H](C(=O)O)N(C(=O)C(c2ccccc2)c2ccccc2)C3)ccc1N | – | -5.22
NC1(C(=O)O)CCc2cc(C(=O)O)ccc21 (stereo not given) | – | 9.78
CC(=O)[C@H]1CCC2C3CC=C4C[C@@H](OS(=O)(=O)O)CC[C@]4(C)C3CC[C@@]21C (stereo not given in full) | – | 21.2
CCN(CC)CCOC(=O)c1cc(Cl)c(N)cc1OC | – | 40.4
c1ccc(C(NCc2cccnc2)(c2ccccc2)c2ccccc2)cc1 | – | 16.7
CCCc1c(-c2ccc(O)cc2)nn(-c2ccc(O)cc2)c1-c1ccc(O)cc1 | – | 23.6
